Assay [1] is described as follows: qHTS assay to identify small molecule agonists of H2AX (AID 1224845; active = well fitted activation curve with a large enough effect in the signal ratio in the repeat runs, not every such curve was filed as active; the % refers to the signal ratio). A digest of the protocol:
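Wild-type CHO-K1 cells, plated overnight, exposed 3hr at 37C to 15 concentrations (0.76% DMSO final). Lysed, then HTRF anti-pH2AX (S139) cryptate and anti-H2AX-d2 antibodies, 24 hr room temperature; 665/620 nm emission read.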
In general terms: Quantitative high-throughput screening tests each substance at several concentrations.

Assay [2] in a line: qHTS assay to identify small molecule agonists of the hypoxia (HIF-1) signaling pathway (AID 1224846; active = well fitted activation curve with a large enough effect in the signal ratio in the repeat runs, not every such curve was filed as active; the % refers to the signal ratio). A digest of the protocol: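 Reporter induction in HRE-bla ME-180 cells is taken as agonism: cells sit 5 hrs after plating, receive compounds or DMSO only, incubate 17 hrs at 37C under 5% CO2, and are loaded with CCF4-AM for beta-lactamase FRET measurement.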
Assay [3] in a line: qHTS assay to identify small molecule agonists of H2AX - cell viability counter screen (AID 1224847; calls by dose curve; also: top concentration of the series differs between compounds; nearly all actives have a fitted effect of over 30% in size). A digest of the protocol: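 Compounds tested at 15 concentrations were incubated 3 hr at 37C with wild-type CHO-K1 cells; cellular ATP-based luminescence (CellTiter-Glo) indicated viability.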
Assay [4] can be described thus: qHTS assay to identify small molecule antagonists of the estrogen related receptor (ERR) signaling pathway from Tox21 library (AID 1224848). Also: nearly all actives have a fitted effect of over 50% in size. Also: potency is read from the fitted curve at half-maximal effect. A digest of the protocol:
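Compounds dissolved in DMSO are pin-transferred onto ERR reporter cells (2,000 per well) that have settled for 6 h at 37 C. Plates then incubate 18 h at 37 C before ONE-Glo luciferase reagent and a luminescence read 30 min later.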

Assay [5] in a line: qHTS assay to identify small molecule agonists of the estrogen related receptor (ERR) signaling pathway from Tox21 library (AID 1224849; calls by dose curve; also: nearly all actives have a fitted effect of over 15% in size). The settings on record: ERR reporter cell line, ONE-Glo luciferase, 18 h; at 92.4 µM (top of the series). A digest of the protocol:
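Tox21 compounds tested for ERR agonism in an NTP reporter cell line: 18 h treatment at 37 C, then ONE-Glo luminescence.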

Assay [6] in a line: qHTS RealTime-Glo MT Cell Viability Assay in HepG2 cells - 24 hour (AID 1224867). Also: nearly all actives have a fitted effect of over 50% in size. A digest of the protocol:
(§1)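 Tox21 10K library screened in qHTS format on HepG2 cells carrying RealTime-Glo reagents. Compounds were added after a 5 h preincubation, and the luminescent signal from continuous culture was measured repeatedly during 40 h treatment.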

Assay [7] in a line: qHTS RealTime-Glo MT Cell Viability Assay in HEK293 cells - 32 hour (AID 1224868). Also: nearly all actives have a fitted effect of over 50% in size. Also: potency is read from the fitted curve at half-maximal effect. A digest of the protocol:
(§2)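 Luminescence generated by NanoLuc from substrate produced by living HEK293 cells served as the viability signal. Each value reflects the reading at its stated time point during continuous 40 h compound exposure at 37 C.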

The nature of assay [8]: A CellTox Green Cytotoxicity Assay to monitor cytotoxicity in HEK293 cells - 0 hour (AID 1224869). Also: nearly all actives have a fitted effect of over 50% in size. A digest of the protocol: (§3)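 Tox21 screen in HEK293: membrane-impermeant cyanine dye fluoresces on binding dead-cell DNA; compound pinned 5 h post-seeding, plates held at 37 C, signal read repeatedly through 40 h.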
Assay [9] is described as follows: qHTS RealTime-Glo MT Cell Viability Assay in HepG2 cells - 40 hour (AID 1224870). Also: nearly all actives have a fitted effect of over 50% in size. A digest of the protocol:
(§4)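 HepG2 cells (600/well) mixed with RealTime-Glo MT reagent, settled 5 h at 37 C/5% CO2 before compound addition. Nonlytic NanoLuc luminescence from viable-cell prosubstrate reduction read repeatedly during 40 h treatment at 37 C.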

The nature of assay [10]: A CellTox Green Cytotoxicity Assay to monitor cytotoxicity in HEK293 cells - 40 hour (AID 1224871). Also: nearly all actives have a fitted effect of over 45% in size. Also: potency is read from the fitted curve at half-maximal effect. A digest of the protocol: as §3
Assay [11] can be described thus: qHTS RealTime-Glo MT Cell Viability Assay in HEK293 cells - 40 hour (AID 1224874). Also: nearly all actives have a fitted effect of over 50% in size. Also: potency is read from the fitted curve at half-maximal effect. The settings on record: RealTime-Glo luminescence; max response: stronger effect = lower value. A digest of the protocol:
(§5)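 HEK293 + NanoLuc + prosubstrate, 600 cells/well; 5 h, 37 C/5% CO2; compound 23 nL in DMSO by pintool; 37 C; luminescence read at 0, 8, 16, 24, 32 and 40 h time points.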

Assay [12] is described as follows: A CellTox Green Cytotoxicity Assay to monitor cytotoxicity in HEK293 cells - 24 hour (AID 1224875). Also: nearly all actives have a fitted effect of over 45% in size. A digest of the protocol:
as §3

The nature of assay [13]: A CellTox Green Cytotoxicity Assay to monitor cytotoxicity in HepG2 cells - 16 hour (AID 1224876). Also: nearly all actives have a fitted effect of over 45% in size. A digest of the protocol:
(§6)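 Measurements at 0, 8, 16, 24, 32 and 40 h of treatment captured CellTox Green fluorescence in HepG2 cells that had been co-plated with reagent and preincubated 5 h at 37 C/5% CO2.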

Assay [14] is described as follows: qHTS RealTime-Glo MT Cell Viability Assay in HepG2 cells - 32 hour (AID 1224877). Also: nearly all actives have a fitted effect of over 55% in size. A digest of the protocol:
as §1

Assay [15] can be described thus: A CellTox Green Cytotoxicity Assay to monitor cytotoxicity in HepG2 cells - 24 hour (AID 1224878). Also: nearly all actives have a fitted effect of over 45% in size. A digest of the protocol: as §6
Assay [16] in a line: A CellTox Green Cytotoxicity Assay to monitor cytotoxicity in HepG2 cells - 40 hour (AID 1224879). Also: nearly all actives have a fitted effect of over 40% in size. Also: potency is read from the fitted curve at half-maximal effect. A digest of the protocol: as §6
The nature of assay [17]: qHTS RealTime-Glo MT Cell Viability Assay in HEK293 cells - 0 hour (AID 1224880). A digest of the protocol:
as §5

The nature of assay [18]: A CellTox Green Cytotoxicity Assay to monitor cytotoxicity in HEK293 cells - 32 hour (AID 1224881). Also: nearly all actives have a fitted effect of over 40% in size. Also: potency is read from the fitted curve at half-maximal effect. A digest of the protocol:
as §3

The nature of assay [19]: qHTS RealTime-Glo MT Cell Viability Assay in HEK293 cells - 16 hour (AID 1224872). Also: nearly all actives have a fitted effect of over 50% in size. Also: potency is read from the fitted curve at half-maximal effect. A digest of the protocol:
as §2

A short description of assay [20]: qHTS RealTime-Glo MT Cell Viability Assay in HepG2 cells - 8 hour (AID 1224873). Also: nearly all actives have a fitted effect of over 55% in size. A digest of the protocol: as §4

Several values for one entry are separate records, joined by “and”; a condition that tells them apart may be missing. Equal entries are not always repeated. Inconclusive results are not listed. A structure can be active in one record and inactive in another. Activity calls are given as the source filed them. Unless noted, calls follow the shape of the dose curve; as a rule, active = well fitted curve in the direction sought with a large enough effect in the repeat runs; inconclusive = weak or mixed curves; inactive = no such curve, though single readings can be large; an effect the other way counts as inactive or inconclusive.
% is scaled to controls: 0 for no effect and ±100 for the full control effect.

As for `OB(O)O`, the Potency result in assay [1], in [3], in assay [4], in assay [6], in [7] and in assay [8] was “inactive” throughout. Further, the Potency result in assay [9], in [10], in [12], in [13], in [14] and in assay [15] was “inactive” each time. Moreover, the Potency result in [16], in assay [17] and in [18] was “inactive” each time. Also, the molecule was classed as inactive in assay [2]. Further, in assay [5], the activity change, positive = activation was 4.58% (inactive) and 4.55% (inactive). Further, the max response in assay [11] was 1.85% (inactive) and 3.92% (inactive).

Consider `C[n+]1ccn(CCO)c1`, for which the Potency entry in assay [1], in assay [3], in [4], in [6], in assay [7] and in [8] was “inactive” in each case. For the same molecule, the Potency result in assay [9], in assay [10], in assay [19], in assay [20], in assay [12] and in [13] was “inactive” in each case. Besides, the Potency entry in [14], in [15], in [16], in [17] and in assay [18] was “inactive” each time. For the same molecule, in [2], the call was inactive. For the same molecule, the activity change, positive = activation in assay [5] was 4.16% (inactive) and -3.23% (inactive). Moreover, in [11], the max response was 6.1% (inactive) and 16.8% (inactive).

As to `CC(=O)OCCC(C)C`, the Potency entry in assay [1], in assay [3], in assay [4], in assay [6], in [7] and in assay [8] was “inactive” each time. Moreover, the Potency result in [9], in assay [10], in assay [19], in assay [20], in assay [12] and in assay [13] was “inactive” throughout. Besides, the Potency result in assay [14], in [15], in assay [16], in assay [17] and in assay [18] was “inactive” in each case. Moreover, the result in assay [2] was inactive. Moreover, in [5], the activity change, positive = activation was 1.01% (inactive) and 5.99% (inactive). For the same molecule, the max response in [11] was 3.8% (inactive) and 7.54% (inactive).

In the case of `CC1=CC(=O)CC(C)(C)C1`, the Potency result in assay [1], in assay [3], in assay [6], in assay [7], in assay [8] and in assay [9] was “inactive” each time. For the same molecule, the Potency result in [20], in assay [12], in assay [13], in assay [14], in [15] and in [17] was “inactive” in each case. Also, the molecule was classed as inactive in [2]. Besides, the Potency was 14.1 µM (active) and inactive in [4]; 25.3 µM (active) and inactive in assay [10]; 25.3 µM (active) and inactive in assay [16]; 40 µM (active) and inactive in assay [18]. Moreover, in [5], the activity change, positive = activation was -82.9% (inactive) and 7.49% (inactive). For the same molecule, the max response in assay [11] is 9.76% (inactive).

As to `COc1cc(NC(=O)CC(C)=O)c(OC)cc1Cl`, the Potency entry in [1], in [3], in assay [4], in assay [6], in [8] and in assay [9] was “inactive” in each case. Further, the Potency entry in assay [10], in assay [20], in assay [13], in assay [14], in assay [15] and in assay [16] was “inactive” in each case. Besides, the Potency entry in assay [17] and in [18] was “inactive” each time. For the same molecule, in [2], the call was inactive. Moreover, the activity change, positive = activation in [5] is -16.1% (inactive) and -21.5% (inactive). For the same molecule, the Potency entry is “inactive and 11 µM (active)” in assay [7]; “inactive and 21.9 µM (active)” in [19]; 12.3 µM (active) in assay [11]. In addition, the max response in [11] was -13.4% (inactive).

Consider `C=CC(C)(C)C`, for which the Potency entry in [1], in assay [3], in assay [4], in assay [6], in assay [7] and in assay [8] was “inactive” each time. Also, the Potency entry in [9], in assay [10], in [19], in assay [20], in assay [12] and in assay [13] was “inactive” in each case. The Potency entry in assay [14], in assay [15], in assay [16], in assay [17] and in [18] was “inactive” throughout. In assay [2], the result was inactive. Also, the activity change, positive = activation in [5] is 1.24% (inactive) and -3.33% (inactive). For the same molecule, the max response in [11] was 1.9% (inactive) and -10.6% (inactive).

The values above are taken from PubChem BioAssay (Tox21).
